Screens (PubChem)
Compounds with a hit are over-represented: about 4.3% of the library has one in this group of screens.
HGIII-sPLA2 inh – human group III sPLA2 inhibitors, primary screen, biochemical, QFRET, BODIPY PC-A2 liposome substrate; Group 3 secretory phospholipase A2 (Homo sapiens), Q9NZ20; QFRET BODIPY PC-A2 liposome hydrolysis, fluorescence; inhibition, % at 12.2 µM; 370,000 compounds, 0.56% hits;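 active means inhibition above mean plus 3 SD of compounds lying within the high and low control bounds, cut at about 19% in these data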;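 further: 0% = median of test compound wells and 100% = no enzyme DMSO wells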
Target sequence (Q9NZ20 whole entry, looked up): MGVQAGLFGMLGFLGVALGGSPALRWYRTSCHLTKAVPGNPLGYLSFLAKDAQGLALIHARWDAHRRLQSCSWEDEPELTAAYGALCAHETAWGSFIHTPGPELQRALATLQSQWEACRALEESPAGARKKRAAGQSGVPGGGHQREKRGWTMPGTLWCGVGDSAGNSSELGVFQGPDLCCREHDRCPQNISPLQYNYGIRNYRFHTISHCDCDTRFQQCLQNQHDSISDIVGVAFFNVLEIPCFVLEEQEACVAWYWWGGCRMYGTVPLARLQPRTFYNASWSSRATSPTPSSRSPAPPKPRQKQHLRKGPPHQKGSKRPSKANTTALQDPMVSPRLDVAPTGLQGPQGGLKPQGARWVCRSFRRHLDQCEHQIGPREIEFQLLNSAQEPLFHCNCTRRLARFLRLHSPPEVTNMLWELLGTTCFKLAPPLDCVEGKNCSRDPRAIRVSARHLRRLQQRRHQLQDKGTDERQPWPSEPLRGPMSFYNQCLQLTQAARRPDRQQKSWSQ
ADAM17 inh – ADAM17 inhibitors, primary screen, biochemical, QFRET | recombinant ADAM17, EDANS/DABCYL FRET peptide cleavage | inhibition, % at 6.95 µM | AID 720648, 2013 | 370,000 compounds, 0.83% hits | Disintegrin and metalloproteinase domain-containing protein 17 (Homo sapiens), P78536;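 active means inhibition above the mean of compounds lying between control limits plus 3 SD, set per campaign, cut at about 8.5% in these data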;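 further: 0% = DMSO-only wells as the low control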
GRIN3A LBD mod – binders of NR3A ligand-binding domain, primary screen, biophysical, differential scanning fluorimetry, uHTS | Glutamate receptor ionotropic, NMDA 3A (GRIN3A) ligand-binding domain | NR3A LBD differential scanning fluorimetry, Tm shift; 0% = protein alone, 100% = glycine-bound protein | Tm shift relative to glycine control, % at 25 µM | 340,000 compounds, 2.5% hits | AID 1259313, 2017;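 active means melting temperature shift of at least 10% of the positive control shift, at one fixed dose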
FAS TE block – FAS thioesterase domain inhibitors, primary screen, biochemical, fluorescence intensity, uHTS | Fatty acid synthase (Homo sapiens), P49327 | recombinant FAS-TE, OMFH fluorogenic substrate, fluorescence endpoint | inhibition, % at 15 µM | 360,000 compounds, 0.67% hits | AID 602261, 2012;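 active means compounds whose normalised, plate-corrected inhibition of enzyme fluorescence in the single-dose primary screen is 50% or more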;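 further: 0% = DMSO with enzyme and 100% = substrate without enzyme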
ADAM10 inh – human ADAM10 inhibitors, primary screen, biochemical, QFRET, HTS; 370,000 compounds, 0.62% hits; recombinant ADAM10, EDANS/DABCYL FRET peptide cleavage, 3 h; AID 720582, 2013; inhibition, % at 7 µM;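 active means inhibition above a per-campaign cutoff equal to the mean of compounds falling between control-based bounds plus 3 SD, cut at about 20% in these data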;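 further: 0% = DMSO wells while the 100% control is not disclosed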
ADAM10 confirm – human ADAM10 inhibitors, confirmation, biochemical, QFRET, triplicate. inhibition, % at 6.95 µM. shares compounds with ADAM10 inh. AID 743208, 2013. ADAM10 QFRET peptide cleavage, EDANS fluorescence. 2,100 compounds, 1% hits;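 active means inhibition above about 20% chosen separately for each screening run, limit read from the data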;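 further: 0% = DMSO wells and 100% = marimastat wells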
ADAM17 ctr – ADAM17 inhibitors, counter-screen for ADAM10 exosite inhibitor project, biochemical, QFRET, high throughput; shares compounds with ADAM10 inh; ADAM17 QFRET peptide cleavage, EDANS fluorescence; inhibition, % at 6.95 µM; 2,100 compounds, 0.5% hits;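 active means mean triplicate inhibition above the solvent-only control wells' mean plus 3 SD, cut at about 12% in these data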;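 further: 0% = DMSO wells and 100% = marimastat wells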
* = called active by the depositor; x = no result given.

SMILES	HGIII-sPLA2 inh	ADAM17 inh	GRIN3A LBD mod	FAS TE block	ADAM10 inh	ADAM10 confirm	ADAM17 ctr
COc1cccc(CN2C(=O)[C@H]3Cc4c([nH]c5ccccc45)C(C)(C)N3C2=O)c1	-22	5	-1	23	21*	3	1
O=S1(=O)CC2c3ccccc3CN2CN1Cc1ccccc1 (configuration not stated)	10	-6	x	x	-11	x	x
Cc1ccc(S(=O)(=O)Nc2cccc(C(=O)N3CCN(c4ccccc4O)CC3)c2)cc1F	-37	3	-3	5	20*	-1	1
COc1cc(NC(=O)[C@@H](Cc2ccccc2)NC(=O)[C@H]2O[C@@H](n3ccc(=O)[nH]c3=O)[C@H](O)[C@@H]2O)cc(OC)c1OC	1	-4	x	x	-9	x	x
O=C(COC(=O)C1CCN(c2ccc(C(F)(F)F)cn2)CC1)Nc1ccc(Cl)cc1	-17	7	24*	30	27*	9	4
Cc1ccc(-n2c(COc3ccccc3)nnc2SCC(=O)Nc2ccc3c(c2)OCO3)cc1	-25	8	x	x	20*	4	1
C[C@H]1CCC[C@@]2(O[C@@H](CCO)C[C@H](O)[C@H]2O)O1	-1	-8	0	-13	83*	1	0
Cn1c(CC(=O)NN)c(Sc2ccccc2)c2ccccc21	-1	7	2	4	5	x	x
CC(Nc1nc(-c2ccccc2)nc2ccccc12)c1ccccc1 (configuration not stated)	-21	11*	8	30	29*	9	3
COC(=O)c1cc(-c2ccc(C(C)(C)C)cc2)c(=O)n2c1CCC2	2	-2	x	x	-6	x	x
Cc1ccc(C)c(SCC(=O)Nc2cccc(S(=O)(=O)NC3=NCCCCC3)c2)c1	-15	-3	-2	-5	-7	x	x
O=C(NC(NC(=S)Nc1ccc(Cl)c(Cl)c1)C(Cl)(Cl)Cl)c1ccco1 (configuration not stated)	-10	9	9	24	29*	4	2
CCOC(=O)c1ccc(NC(=S)NC(=O)c2cncc(Br)c2)cc1	0	-2	0	-4	75*	0	0
CC(=O)C1(C(=O)NC2CCCC2)CC(c2ccccn2)=NO1 (configuration not stated)	1	-3	x	x	2	x	x
Cc1cc(Nc2cc(F)c(F)c(F)c2)cc(=O)n1-c1cc(F)c(F)c(F)c1	7	-5	x	x	-10	x	x
CN(C)Cc1c(C(=O)N/N=C/c2ccoc2)nnn1-c1nonc1N	0	1	5	-6	7	x	x
O=C1CCC[C@H]2C[C@H](NCc3cccnc3)CC[C@]23CCCN13	0	-5	x	x	-7	x	x
Cc1ccc(NC(=O)C2CCN(c3ncnc4sc(C)c(C)c34)CC2)cc1S(=O)(=O)N(C)C	-25	5	1	14	22*	7	2
Cn1cccc1C(=O)N1CCN(S(=O)(=O)c2cccs2)CC1	6	-3	x	x	-5	x	x
Cc1c(C(=O)N/N=C/C(C)C)[nH]c2ccc([N+](=O)[O-])cc12	3	3	0	-3	7	x	x
O=C(CC(Cc1ccccc1)C(=O)O)Nc1ccc(F)cc1 (configuration not stated)	7	0	-1	-7	21*	0	0
COC(=O)c1cnc(Nc2nc(C(N)COCc3ccccc3)cs2)nc1C(F)(F)F (configuration not stated)	5	5	x	-32	22*	3	1
O=C(NC(=S)NCc1ccccc1)c1cccc(Cl)c1	-2	8	-3	25	20*	6	1
CCc1nnc(NC(=O)CSc2nc(-c3ccc(F)cc3)cc(-c3ccccc3)c2C#N)s1	1	-1	-1	0	3	x	x
CCCCC(=O)NC(c1ccccc1)c1ccc2cccnc2c1O (configuration not stated)	11	6	5	4	10	x	x
SMILES	HGIII-sPLA2 inh	ADAM17 inh	GRIN3A LBD mod	FAS TE block	ADAM10 inh	ADAM10 confirm	ADAM17 ctr
CCOC(=O)c1c(C)oc2ccc(NS(=O)(=O)c3cccs3)cc12	-32	5	-23	9	21*	5	1
C=CCN1C(=O)[C@@H](CC(=O)NCc2cccc(C(F)(F)F)c2)[C@]2(C(=O)OCC)CCCCC/C=C/12	-4	-1	x	x	3	x	x
O=C(Nc1cccc(-n2cnnn2)c1)c1cc(Cl)ccc1Cl	2	-1	-4	16	3	x	x
COc1cc(C2C(C(C)=O)=C(O)C(=O)N2CCc2ccc(OC)c(OC)c2)ccc1O (configuration not stated)	-5	-4	2	-7	0	x	x
C/C(=N/NC(=O)c1ccc(C)s1)c1ccncc1	0	-115	1	0	21*	0	0
COc1ccccc1NCC(O)COc1ccc(C(C)(C)C)cc1 (configuration not stated)	9	5	-7	29	21*	2	1
CC(C)c1cc(C(C)C)c(S(=O)(=O)N2CCC(C(=O)NCC3COCCO3)CC2)c(C(C)C)c1 (configuration not stated)	-12	4	x	x	-3	x	x
C[C@H](O)[C@@H]1CN2CCc3c([nH]c4c(-c5ccc6c(c5)OCO6)cccc34)[C@@H]2C[C@@H]1N(C)C(=S)NCCc1ccccc1	2	4	x	x	7	x	x
N#Cc1nc(COc2ccc(Br)cc2)oc1N1CCCC1	-7	5	0	20	21*	2	0
Cc1ccc(C(=O)NN2C(=O)/C(=C/c3cn(C)c4ccccc34)SC2=S)cc1	1	-1	0	13	-5	x	x
Cc1cc(C)c(C(=O)OCC(=O)Nc2cccc(S(=O)(=O)N3CCCCC3)c2)c(C)c1	-39	13*	6	22	28*	8	4
CN(CCCC1CCCC1)C(=O)c1cc(COc2ccc(F)cc2F)on1	-7	1	-17	37	22*	5	2
O=C(C[C@H]1C[C@H](C(=O)N2CCOCC2)[C@@]2(CCC3CCCC3)c3[nH]c4cc(-c5ccco5)ccc4c3CCN2C1=O)NCCC1=CCCCC1	x	x	-9	28	x	x	x
CC1Cc2nc(SCC(=O)NCc3ccccc3)n(Cc3ccccc3)c(=O)c2S1 (configuration not stated)	-8	2	-4	12	1	x	x
CCC[C@H]1[C@@H](OC(=O)NCc2ccc(C)cc2)CC[C@@]23CCCN2C(=O)CCC[C@@H]13	-7	-3	x	x	-1	x	x
CCN1/C(=C2\OC(=S)N(C)C2=O)C=Cc2ccccc21	7	-3	2	-42	-3	x	x
